Reference: ChEMBL document CHEMBL4513146, “CO-ADD screening of Karazin Kharkiv National University (Ukraine) compounds”
Measured potencies and affinities stand elsewhere.

These molecules were tested on Staphylococcus aureus. Conditions: Concentration 32 ug.mL-1;; ASSAY_TEST Inhibition of Bacterial Growth; detection method Absorption (OD600); MEDIA CAMHB; plate type 384well; NBS; CORNING #3640; time 18 hr.
Work on `CCOc1ccccc1CNC(=O)CCc1nnc2ccc(-c3ccccc3)nn12` yielded an Inhibition of 9.42%. Molecule `Cc1ccc(Cn2c(=O)c3ccccc3n3c(=O)n(CC(=O)Nc4ccc5c(c4)OCCO5)nc23)cc1` has an Inhibition of 6.52%. `Cc1[nH]c2ccccc2c1C(=O)CSc1nnc2c(=O)n(-c3ccccc3)ccn12` was tested, and the Inhibition was 16.56%. With `CCOc1ccc(-n2ccn3c(SC(C)C(=O)Nc4cc(OC)cc(OC)c4)nnc3c2=O)cc1` (stereo not given) the Inhibition was 1.84%. In the case of `Cc1ccc(CN(c2ccc(F)cc2)S(=O)(=O)c2ccc3nnc(C)n3c2)cc1`, the Inhibition is reported as -8.78%. With `O=c1n(Cc2cccc(C(F)(F)F)c2)nc2c(S(=O)(=O)N3CCCCCC3)cccn12` the Inhibition was 5.28%. `CCCn1c(=O)c2sccc2n2c(=O)n(CC(=O)c3cc(C)ccc3C)nc12` was tested, and the Inhibition was 7.83%. Work on `Cc1cc(C)cc(Nc2nc(C)cc3nn(CC(=O)N(C)c4cccc(C)c4)c(=O)n23)c1` yielded an Inhibition of 5.67%. Molecule `CCc1nnc2c(S(=O)(=O)N(Cc3cccc(OC)c3)c3cccc(C)c3)cccn12` has an Inhibition of 10.64%. In the case of `O=C(CSc1nnc2ccc(C(=O)Nc3cccc(F)c3)cn12)Nc1ccc(F)c(F)c1`, the Inhibition is reported as 8.43%. Molecule `CC(C)c1nnc2c(SCC(=O)Nc3ccc4c(c3)OCO4)nc3ccccc3n12` has an Inhibition of -0.91%. Work on `O=C(Cn1nc2c(Sc3ccccc3)nccn2c1=O)Nc1cc(F)ccc1F` yielded an Inhibition of 0.01%. With `Cc1ccc(CN(c2cccc(F)c2)S(=O)(=O)c2ccc3nnc(C)n3c2)cc1` the Inhibition was -4.51%. Work on `COc1cccc(-n2ccn3c(SCC(=O)Nc4ccc(OC)c(OC)c4)nnc3c2=O)c1` yielded an Inhibition of 14.09%. Molecule `COc1cccc(-n2ccn3c(SCC(=O)c4ccc(F)cc4)nnc3c2=O)c1` has an Inhibition of 13.82%. Work on `O=C(Cn1nc2c(Oc3ccc(Cl)cc3)nccn2c1=O)Nc1ccc2c(c1)OCO2` yielded an Inhibition of 6.57%. `O=C(Cn1nc2ccc(C(=O)NCc3ccccc3)cn2c1=O)Nc1ccc(Br)cc1` showed an Inhibition of 3.47%. `O=c1c2sccc2n2c(=O)n(Cc3cccc(Br)c3)nc2n1Cc1cccs1` showed an Inhibition of -27.59%. `CCC(Sc1nnc2c(=O)n(-c3cccc(OC)c3)ccn12)C(=O)Nc1cc(OC)cc(OC)c1` (stereo not given) showed an Inhibition of 13.02%. In the case of `O=C(Cn1nc2c(SCc3ccc(Cl)cc3)nccn2c1=O)Nc1ccccc1F`, the Inhibition is reported as 4.88%. Work on `Cc1cc(NC(=O)Cn2nc3ccc(SC(C)(C)C)nn3c2=O)ccc1Br` yielded an Inhibition of -0.85%. `COc1ccc(N(Cc2cccc(C)c2)S(=O)(=O)c2ccc3nnc(C)n3c2)cc1` was tested, and the Inhibition was 2.37%. Work on `Cc1cc(C)cc(Oc2nccn3c(=O)n(CC(=O)Nc4cccc(Cl)c4)nc23)c1` yielded an Inhibition of -12.18%. `COc1ccccc1NC(=O)Cn1nc2c3c4c(sc3ncn2c1=O)CCCC4` showed an Inhibition of 0.74%. For `O=c1c2sccc2n2c(=O)n(Cc3cccc(F)c3)nc2n1Cc1cccs1`, the Inhibition was -6.6%. `CSc1cccc(NC(=O)Cn2nc3ccc(C(=O)NCc4ccccc4)cn3c2=O)c1` was tested, and the Inhibition was 5.85%. For `COc1ccc(NC(=O)Cn2nc3ccc(SC(C)(C)C)nn3c2=O)cc1Cl`, the Inhibition was -0.4%. With `CC(C)c1ccc(NC(=O)CSc2nnc3c(=O)n(-c4ccccc4)ccn23)cc1` the Inhibition was 3.45%. For `Cc1nnc2c(SCC(=O)Nc3ccc(F)cc3F)nc3ccccc3n12`, the Inhibition was 11.73%. In the case of `O=C(CSc1nnc2c(=O)n(-c3cccc(F)c3)ccn12)c1ccc(F)cc1`, the Inhibition is reported as 5.39%. In the case of `CC(C)NC(=O)Cn1nc2nc(Nc3ccc(F)cc3)ccn2c1=O`, the Inhibition is reported as 8.74%. For `Cc1ccc(-c2cc3c4nn(CC(=O)Nc5c(C)cccc5C)c(=O)n4ccn3n2)cc1`, the Inhibition was 9.95%. In the case of `CCOc1ccc(C(=O)CSc2nnc3c(=O)n(-c4ccc(C)c(C)c4)ccn23)cc1`, the Inhibition is reported as 9.97%. `O=C(Cn1nc2n(CCc3ccccc3)c(=O)c3ccccc3n2c1=O)Nc1ccc2c(c1)OCO2` showed an Inhibition of -2.08%. Work on `O=C(CSc1nnc2c(=O)n(-c3ccc(F)cc3)ccn12)c1ccccc1Cl` yielded an Inhibition of 19.94%. `O=C(Cn1nc2c3cc(-c4ccc(Cl)cc4)nn3ccn2c1=O)Nc1ccc(F)cc1` gave an Inhibition of 7.29%. Work on `COc1ccc(N2CCN(C(=O)Cn3nc4c(Oc5cccc(C)c5C)nccn4c3=O)CC2)cc1` yielded an Inhibition of 7.43%. In the case of `C=Cc1ccc(CSc2nnc3c(=O)n(-c4cccc(OC)c4)ccn23)cc1`, the Inhibition is reported as 15.25%. Molecule `CCc1nnc2c(S(=O)(=O)N(Cc3ccccc3C)c3ccc(C(C)C)cc3)cccn12` has an Inhibition of 3.95%. `CC(C)c1ccc(CNC(=O)CCc2nnc3c(N4CCCCC4)nc4ccccc4n23)cc1` gave an Inhibition of 3.73%.
